The supplement of paper PMC12067093, “Discovery and optimisation of a covalent ligand for TRIM25 and its application to targeted protein ubiquitination” (Chemical Science, 2025)
Of roughly 21,000 targets only a part is listed; those with the largest changes were picked by preference.

Compound: CC1Cc2ccccc2N1C(=O)C1CCCN(C1)C(=O)CCl (mixture of isomers) [TRIM25 ligand 11 (diastereomer mixture)]
Assay: probe-labelled cysteine peptide fold change vs DMSO (competition) (log2 fold change); higher = less target engagement (more negative = stronger competition)
Conditions: THP-1, incubation time: 4 h
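Also: competitive chemoproteomic profiling in live THP-1 cells with an iodoacetamide desthiobiotin (IA-DTB) probe, comparing probe-labelled peptide intensities in compound-treated cells against DMSO-treated controls.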

UniProt O75818, sequence (O75818 whole entry, looked up): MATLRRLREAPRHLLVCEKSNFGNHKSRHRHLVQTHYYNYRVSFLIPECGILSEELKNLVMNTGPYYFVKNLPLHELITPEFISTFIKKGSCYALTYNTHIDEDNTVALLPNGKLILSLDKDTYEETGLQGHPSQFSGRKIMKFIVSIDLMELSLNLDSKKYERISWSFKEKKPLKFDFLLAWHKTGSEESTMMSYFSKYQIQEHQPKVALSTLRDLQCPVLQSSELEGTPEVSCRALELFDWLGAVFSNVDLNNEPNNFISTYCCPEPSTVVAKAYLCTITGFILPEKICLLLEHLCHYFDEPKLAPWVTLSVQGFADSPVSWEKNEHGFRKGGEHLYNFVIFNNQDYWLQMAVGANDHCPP
UniProt Q9H173, sequence (Q9H173 whole entry, looked up): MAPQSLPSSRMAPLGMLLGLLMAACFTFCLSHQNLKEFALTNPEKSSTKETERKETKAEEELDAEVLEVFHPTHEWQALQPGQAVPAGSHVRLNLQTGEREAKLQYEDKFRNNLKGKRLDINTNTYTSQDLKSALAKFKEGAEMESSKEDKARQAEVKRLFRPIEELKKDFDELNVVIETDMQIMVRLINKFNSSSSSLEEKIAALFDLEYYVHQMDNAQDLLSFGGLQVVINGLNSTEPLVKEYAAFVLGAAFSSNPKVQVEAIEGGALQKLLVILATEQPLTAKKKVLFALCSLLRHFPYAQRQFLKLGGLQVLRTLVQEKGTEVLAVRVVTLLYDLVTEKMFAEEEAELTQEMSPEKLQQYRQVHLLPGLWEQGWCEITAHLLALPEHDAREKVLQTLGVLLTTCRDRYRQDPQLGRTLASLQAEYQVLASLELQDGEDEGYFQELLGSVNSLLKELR
UniProt Q9Y3I0, sequence (Q9Y3I0 whole entry, looked up): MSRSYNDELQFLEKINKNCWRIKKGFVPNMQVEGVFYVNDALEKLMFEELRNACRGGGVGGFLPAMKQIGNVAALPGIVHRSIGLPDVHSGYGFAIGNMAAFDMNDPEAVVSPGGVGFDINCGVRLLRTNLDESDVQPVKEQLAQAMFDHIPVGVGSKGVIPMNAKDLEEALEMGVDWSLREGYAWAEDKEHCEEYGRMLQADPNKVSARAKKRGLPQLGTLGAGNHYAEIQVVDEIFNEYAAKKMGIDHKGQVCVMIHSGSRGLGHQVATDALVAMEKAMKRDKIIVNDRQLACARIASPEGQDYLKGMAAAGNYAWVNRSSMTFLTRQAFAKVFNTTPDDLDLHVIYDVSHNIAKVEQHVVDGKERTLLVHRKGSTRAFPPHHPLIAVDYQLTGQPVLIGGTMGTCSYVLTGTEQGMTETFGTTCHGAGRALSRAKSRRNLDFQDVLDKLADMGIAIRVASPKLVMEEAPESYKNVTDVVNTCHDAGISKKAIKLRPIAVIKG
UniProt O75643, sequence (O75643 whole entry, looked up): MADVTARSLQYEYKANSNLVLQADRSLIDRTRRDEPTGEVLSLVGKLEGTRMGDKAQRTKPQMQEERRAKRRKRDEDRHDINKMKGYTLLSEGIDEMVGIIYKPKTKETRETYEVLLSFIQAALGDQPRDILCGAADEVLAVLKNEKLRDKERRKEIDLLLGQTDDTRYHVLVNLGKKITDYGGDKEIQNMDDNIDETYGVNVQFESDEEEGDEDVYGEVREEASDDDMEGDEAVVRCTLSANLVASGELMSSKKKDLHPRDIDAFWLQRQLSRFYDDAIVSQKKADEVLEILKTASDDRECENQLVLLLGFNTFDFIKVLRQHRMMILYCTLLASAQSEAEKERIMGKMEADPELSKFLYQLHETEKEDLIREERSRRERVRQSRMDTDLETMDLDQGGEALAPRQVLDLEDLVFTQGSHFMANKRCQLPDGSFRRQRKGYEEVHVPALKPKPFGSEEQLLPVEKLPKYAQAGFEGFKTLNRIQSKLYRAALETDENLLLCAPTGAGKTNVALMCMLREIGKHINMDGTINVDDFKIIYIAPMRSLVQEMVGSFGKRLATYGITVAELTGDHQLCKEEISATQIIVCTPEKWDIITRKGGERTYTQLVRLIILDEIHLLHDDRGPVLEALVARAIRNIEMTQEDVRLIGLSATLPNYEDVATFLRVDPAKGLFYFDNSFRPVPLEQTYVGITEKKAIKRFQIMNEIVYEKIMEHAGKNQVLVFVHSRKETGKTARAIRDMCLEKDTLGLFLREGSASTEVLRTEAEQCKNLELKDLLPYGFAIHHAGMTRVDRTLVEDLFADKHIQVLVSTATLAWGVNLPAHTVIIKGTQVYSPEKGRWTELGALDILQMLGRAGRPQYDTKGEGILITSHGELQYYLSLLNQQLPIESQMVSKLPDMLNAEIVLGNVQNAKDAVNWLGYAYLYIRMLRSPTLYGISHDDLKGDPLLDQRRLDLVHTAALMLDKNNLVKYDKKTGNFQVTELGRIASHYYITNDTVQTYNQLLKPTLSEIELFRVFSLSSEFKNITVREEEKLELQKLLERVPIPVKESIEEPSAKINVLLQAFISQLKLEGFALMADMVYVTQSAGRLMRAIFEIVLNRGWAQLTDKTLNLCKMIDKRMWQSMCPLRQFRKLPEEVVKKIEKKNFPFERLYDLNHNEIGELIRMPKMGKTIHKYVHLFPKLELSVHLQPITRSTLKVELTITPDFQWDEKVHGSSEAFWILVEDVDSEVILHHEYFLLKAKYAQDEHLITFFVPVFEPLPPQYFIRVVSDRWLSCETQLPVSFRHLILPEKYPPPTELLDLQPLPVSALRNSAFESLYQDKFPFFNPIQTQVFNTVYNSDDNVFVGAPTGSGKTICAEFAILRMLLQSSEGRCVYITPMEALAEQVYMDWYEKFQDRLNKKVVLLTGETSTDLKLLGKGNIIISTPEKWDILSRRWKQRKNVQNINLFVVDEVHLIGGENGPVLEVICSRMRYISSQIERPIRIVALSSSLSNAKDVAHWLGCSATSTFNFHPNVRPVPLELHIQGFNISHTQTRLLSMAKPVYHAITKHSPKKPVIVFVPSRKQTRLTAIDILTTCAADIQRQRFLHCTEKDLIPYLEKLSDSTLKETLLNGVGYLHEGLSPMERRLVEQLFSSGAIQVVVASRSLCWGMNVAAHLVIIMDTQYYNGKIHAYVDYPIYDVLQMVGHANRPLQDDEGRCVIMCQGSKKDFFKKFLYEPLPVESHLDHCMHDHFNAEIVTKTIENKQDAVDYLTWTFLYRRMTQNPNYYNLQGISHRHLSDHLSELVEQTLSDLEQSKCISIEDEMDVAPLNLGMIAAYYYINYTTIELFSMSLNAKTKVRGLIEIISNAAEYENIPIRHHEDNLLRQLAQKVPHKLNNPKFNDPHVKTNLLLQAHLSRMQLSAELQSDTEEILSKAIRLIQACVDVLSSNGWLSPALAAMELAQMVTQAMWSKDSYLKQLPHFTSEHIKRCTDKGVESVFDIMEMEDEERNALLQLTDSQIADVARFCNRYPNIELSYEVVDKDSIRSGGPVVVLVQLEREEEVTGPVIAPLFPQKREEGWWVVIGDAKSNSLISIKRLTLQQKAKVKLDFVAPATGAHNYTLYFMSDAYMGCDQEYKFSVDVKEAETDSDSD
UniProt Q9UGP8, sequence (Q9UGP8 whole entry, looked up): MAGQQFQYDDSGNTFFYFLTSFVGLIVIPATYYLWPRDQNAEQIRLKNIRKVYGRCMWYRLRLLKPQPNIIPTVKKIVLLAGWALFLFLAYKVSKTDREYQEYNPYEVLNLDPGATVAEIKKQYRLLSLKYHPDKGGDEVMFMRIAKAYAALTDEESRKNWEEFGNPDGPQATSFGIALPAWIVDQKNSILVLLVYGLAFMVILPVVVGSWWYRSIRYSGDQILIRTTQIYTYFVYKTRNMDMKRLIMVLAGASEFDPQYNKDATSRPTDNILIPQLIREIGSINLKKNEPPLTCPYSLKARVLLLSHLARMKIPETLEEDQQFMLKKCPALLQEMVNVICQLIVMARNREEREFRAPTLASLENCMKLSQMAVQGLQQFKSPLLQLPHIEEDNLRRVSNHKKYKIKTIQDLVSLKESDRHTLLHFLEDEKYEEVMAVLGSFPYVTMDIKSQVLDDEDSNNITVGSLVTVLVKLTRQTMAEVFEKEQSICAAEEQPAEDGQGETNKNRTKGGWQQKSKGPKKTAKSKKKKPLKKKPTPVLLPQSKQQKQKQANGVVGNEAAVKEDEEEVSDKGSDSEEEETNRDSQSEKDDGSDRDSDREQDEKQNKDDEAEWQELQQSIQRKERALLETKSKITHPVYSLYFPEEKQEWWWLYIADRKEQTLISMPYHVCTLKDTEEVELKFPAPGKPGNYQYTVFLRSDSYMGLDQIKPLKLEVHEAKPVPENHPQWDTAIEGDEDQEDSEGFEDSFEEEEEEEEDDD
UniProt Q13884, sequence (Q13884 whole entry, looked up): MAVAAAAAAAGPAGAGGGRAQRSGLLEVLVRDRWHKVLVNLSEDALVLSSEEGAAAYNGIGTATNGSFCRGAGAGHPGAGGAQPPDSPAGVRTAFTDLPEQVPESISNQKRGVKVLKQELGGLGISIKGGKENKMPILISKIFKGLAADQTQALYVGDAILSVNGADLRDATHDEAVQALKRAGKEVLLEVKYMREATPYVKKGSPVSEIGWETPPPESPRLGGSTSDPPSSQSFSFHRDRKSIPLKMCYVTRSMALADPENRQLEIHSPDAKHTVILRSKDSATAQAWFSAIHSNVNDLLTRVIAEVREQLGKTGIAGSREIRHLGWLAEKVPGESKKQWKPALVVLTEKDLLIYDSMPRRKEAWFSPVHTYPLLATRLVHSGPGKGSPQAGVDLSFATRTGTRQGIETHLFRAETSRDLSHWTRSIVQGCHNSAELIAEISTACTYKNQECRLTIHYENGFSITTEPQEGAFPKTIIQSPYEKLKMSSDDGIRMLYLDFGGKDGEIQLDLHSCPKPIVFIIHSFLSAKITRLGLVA

Target	probe-labelled cysteine peptide fold change (10 µM)	probe-labelled cysteine peptide fold change (50 µM)
SLU7_O95391_445_CCHSFFK (UniProt O95391)	0.132	0.191
RTCB_Q9Y3I0_485_NVTDVVNTCHDAGISK (UniProt Q9Y3I0)	-0.0281	-0.0777
SCP2_P22307_115_QLIQGGVAECVLALGFEK (UniProt P22307)	-2.21	-2.14
RPS28_P62857_27_TGSQGQCTQVRVEFMDDTSR (UniProt P62857)	-0.718	-0.281
SEPT9_Q9UHD8_531_WGTIEVENTTHCEFAYLR (UniProt Q9UHD8)	0.0123	-0.0856
SRD5A3_Q9H8P0_238_AGVVIHCNHR (UniProt Q9H8P0)	0.00183	-0.036
SNTB1_Q13884_515_DGEIQLDLHSCPKPIVFIIHSFLSAK (UniProt Q13884)	-0.207	0.302
SEC23B_Q15437_40_MVVPLACLLTPLK (UniProt Q15437)	-0.0615	-0.0659
SIL1_Q9H173_408_VLQTLGVLLTTCR (UniProt Q9H173)	0.0793	0.848
SAFB2_Q14151_224_ILDILGETCK<|>SAFB_Q15424_225_ILDILGETCK (UniProt Q15424+Q14151)	-0.021	-0.165
RPP40_O75818_49_VSFLIPECGILSEELK (UniProt O75818)	0.101	0.161
SLC35B1_P78383_119_SCKPIPVMLLGVTLLK (UniProt P78383)	-0.942	0.0401
SEC63_Q9UGP8_490_EQSICAAEEQPAEDGQGETNK (UniProt Q9UGP8)	0.0683	-0.228
SNRNP200_O75643_576_RLATYGITVAELTGDHQLCK (UniProt O75643)	-0.0593	0.102
